Tau ThT inhib = blocks human tau fibril formation measured by thioflavin T; recombinant tau K18 P301L, heparin-induced fibrillization, ThT fluorescence; Potency, µM (series often up to 57.4 µM), for the others: top-dose activity, negative = inhibition, most hits filed as inhibitors; 2.1% of 270,000 active; AID 1460; further: potency means the concentration at half of the fitted maximal effect; nearly all actives have a fitted effect of over 55% in size
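Aggregation was driven by heparin (20 uM final) acting on recombinant tau […] bearing P301L in 100 mM sodium acetate pH 7; fibrils were detected with Thioflavin T.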
PNC assembly inh = inhibitors of perinucleolar compartment assembly; 3.1% of 140,000 active; PC3M PTB-GFP, PNC prevalence imaging, 16 h; hits give low values; activity change (PNC), negative = inhibition, % at 10 µM;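 active means readout at or below -70, meaning at least 70% loss of cells showing the perinucleolar compartment, a nuclear body marking cancer cells; inconclusive means readout between -30 and a set limit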;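 further: plate controls were DMSO wells for no effect and camptothecin positive control wells for full effect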
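Compounds are pinned in duplicate onto adhered PC3M cells stably expressing GFP-tagged PTB and incubated 16 h at 37 C. Cells are then fixed, nuclei stained with Hoechst, and PNC-positive cells counted.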
KDM4E inh = JMJD2E (human) inhibition; B2RXH2; JMJD2E catalytic domain, FDH-coupled NADH fluorescence (FDH is formaldehyde dehydrogenase); Potency, µM (titrated, usually from 57.1 µM), without a hit: at the highest dose activity change, negative = inhibition, actives largely listed as inhibitors; 1.6% of 230,000 active; AID 2147; active means well fitted inhibition curve with a large enough effect, not every such curve was filed as active; inconclusive means small, poorly fitted or top-dose-only effect, or another doubt; inactive means no such curve, though single readings can be large or run the other way;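 further: potency means the concentration at half of the fitted maximal effect; 0% = wells with enzyme and -100% = buffer wells without enzyme; nearly all actives have a fitted effect of over 50% in size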
Target sequence (B2RXH2 1-337 limits assumed): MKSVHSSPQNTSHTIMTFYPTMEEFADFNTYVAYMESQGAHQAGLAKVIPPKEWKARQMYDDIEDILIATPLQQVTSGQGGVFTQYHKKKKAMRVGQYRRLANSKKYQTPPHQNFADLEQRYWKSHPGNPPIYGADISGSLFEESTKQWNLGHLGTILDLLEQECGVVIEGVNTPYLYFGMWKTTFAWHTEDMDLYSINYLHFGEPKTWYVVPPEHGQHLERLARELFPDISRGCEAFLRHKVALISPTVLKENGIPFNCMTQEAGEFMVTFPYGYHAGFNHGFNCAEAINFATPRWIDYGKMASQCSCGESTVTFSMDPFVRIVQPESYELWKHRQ
Tau fluor counter = counter-screen for tau fibril formation inhibitors. Potency, µM (titrated, usually from 57.7 µM), for the others: at the highest dose activity change, negative = decrease. tau K18 P301L Alexa594 fluorescence, heparin fibrillization. 0.93% of 280,000 active; further: potency means the concentration at half of the fitted maximal effect; nearly all actives have a fitted effect of over 55% in size
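Human tau K18 P301L (15 uM unlabeled, 0.24 uM Alexa 594-labeled) in 100 mM sodium acetate pH 7 with 20 uM heparin, 6 hr at 37 C. ThT 30 uM added, 1 hr ambient; Alexa 594 FP and total fluorescence read at 555/632 nm.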
NPSR antagonist = neuropeptide S receptor (human) antagonism, cAMP | CHO-NPSR cells, cAMP TR-FRET, antagonist mode | Potency, µM (doses to about 38.3 µM), inactives show top-dose activity change, negative = inhibition, most hits filed as inhibitors | 1% of 220,000 active | AID 1461; further: potency means the concentration at half of the fitted maximal effect; nearly all actives have a fitted effect of over 50% in size
Target sequence (Q6W5P4 whole entry, looked up): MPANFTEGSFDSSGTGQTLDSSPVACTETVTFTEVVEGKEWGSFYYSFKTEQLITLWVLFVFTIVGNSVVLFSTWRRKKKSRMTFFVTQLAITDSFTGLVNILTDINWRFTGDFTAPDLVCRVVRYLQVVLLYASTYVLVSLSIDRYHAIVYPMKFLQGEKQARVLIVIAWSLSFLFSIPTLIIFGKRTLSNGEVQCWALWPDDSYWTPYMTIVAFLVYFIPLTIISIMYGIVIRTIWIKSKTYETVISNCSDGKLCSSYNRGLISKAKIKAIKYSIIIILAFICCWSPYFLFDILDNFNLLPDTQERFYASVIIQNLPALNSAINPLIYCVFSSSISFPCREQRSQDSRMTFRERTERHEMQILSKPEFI
Tau fibril FP = inhibitors of human tau fibril formation. P10636. K18 P301L tau heparin fibrillization, Alexa594 FP, 6 h. Potency, µM (doses to about 57.7 µM), without a hit: at the highest dose activity, negative = inhibition, usual class: inhibitors. 0.39% of 280,000 active; further: potency means the concentration at half of the fitted maximal effect; nearly all actives have a fitted effect of over 55% in size
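K18 P301L tau (15 uM unlabeled/0.24 uM Alexa 594-labeled, final) + compound + heparin 20 uM final; 100 mM NaOAc pH 7; 6 hr 37 C; ThT 30 uM final added, 1 hr RT; FP ex 555/em 632 nm.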
Active calls of the source: *; ? = inconclusive; nt = not tested or not shown; [ ] = remark or other dose. Compounds with a hit are over-represented: about 5.1% of the library has one in this group of screens. Unless noted, the call rests on the fitted dose curve; in most records, active means well fitted curve in the direction sought with a large enough effect; inconclusive means small, poorly fitted or top-dose-only effect, or another doubt; inactive means no such curve, though single readings can be large; an effect the other way counts as inactive or inconclusive. Unless noted, on the % scale 0 is the no-effect control and ±100 the full control effect.

SMILES | Tau ThT inhib | PNC assembly inh | KDM4E inh | Tau fluor counter | NPSR antagonist | Tau fibril FP
O=C(CCN1CCN(C(c2ccccc2)c2ccccc2)CC1)N/N=C/c1ccc(O)cc1 | -6% | ? | 1% | ? | -5% | 13%
COc1ccc(-n2ncc(C(=O)NCCc3ccsc3)c2C2CCN(C(=O)OC(C)(C)C)CC2)cc1 | -8% | nt | nt | -8% | nt | 3%
CN(C)c1ccc(N/C=C/C(=O)c2ccc(F)cc2)cc1 | 2µM* | -29 | 13µM* | ? | -11%[46.1 µM] | -13%
Cc1nnc(NC(=O)CSc2nnc(Cc3cccn3C)n2C)s1 | -9% | -95* | -23% | -3% | -27%[46.1 µM] | -10%
CCOc1ccccc1C1C(C#N)=C(N)Oc2cc(N)ccc21 (stereo unspecified) | -9% | ? | -9% | -20% | 5%[46.1 µM] | ?
Cc1ccc2cc(CN(Cc3ccc4c(c3)OCO4)Cc3nnnn3Cc3ccco3)c(=O)[nH]c2c1 | -13% | ? | ? | -16% | -24%[46.1 µM] | 9%
Cc1cc(C)n2nc(C(=O)OCC(=O)Nc3ccc4c(c3)OCO4)nc2n1 | -17% | -94* | -29% | -13% | -8%[46.1 µM] | -3%
COc1ccc(-c2cc(C(F)(F)F)n3nc(C(=O)OC(C)C)cc3n2)cc1 | -4% | nt | nt | -5% | nt | 3%
CCCCOc1ccc(C(=O)NCCS(=O)(=O)N2CCN(c3ccccc3OC)CC2)cc1 | -10% | nt | nt | -19% | nt | ?
COc1ccc(/C=N/NC(=O)CSc2nnc(C)n2-c2ccccc2)c(OC)c1OC | -11% | ? | 4% | -5% | -8%[46.1 µM] | 6%
CCC(=O)N1c2ccccc2CC1C(=O)NCc1ccccc1Cl (stereo unspecified) | 6% | nt | nt | 3% | nt | 1%
c1ccc2c(-c3csc(-c4ccncc4)n3)c[nH]c2c1 | 3.2µM* | nt | -6% | 13µM*[quencher] | -4% | -6%
COC(=O)c1ccc(NC(CC(C)C)C(=O)OC)c([N+](=O)[O-])c1 (stereo unspecified) | -16% | -119* | 1% | -27% | -3% | 5%
CC(C)(Oc1ccc(Br)cc1)C(=O)Nc1cc(-c2nc3ccccc3[nH]2)ccc1Cl | -1% | nt | nt | ? | nt | 16µM*
COc1ccccc1NS(=O)(=O)c1cc(NC(=O)Nc2ccc(Cl)cc2Cl)ccc1N1CCCCC1 | 8% | -16 | -25% | -20% | -4% | ?
Cc1ccc(OCC(=O)NCC2(N(C)C)CCCCC2)cc1C | -3% | nt | nt | 0% | nt | 6%
O=C(CSc1nnnn1-c1ccc(F)cc1)c1ccc(O)c(O)c1 | ? | nt | 28µM* | ? | -4% | 8%
O=[N+]([O-])c1cc(C(F)(F)F)ccc1NCCNC(=S)Nc1ccc(Cl)cc1 | 11µM* | -13 | -4% | 7.1µM*[quencher] | -29%[46.1 µM] | 20µM*
COc1cc(/C=N/NC(=O)COc2c(C)cc([N+](=O)[O-])cc2C)ccc1OC(=O)c1ccccc1 | -17% | -18 | -5% | -23% | 9% | -7%
COc1ccc(-c2nc3c(c4c2C[C@H](c2ccccc2)OC4)CN(S(=O)(=O)c2ccc(Cl)c4nonc24)CC3)c(C)c1 | -13%[11.5 µM] | nt | -9%[11.4 µM] | -7%[11.6 µM] | nt | 2%[11.6 µM]
CCOC(=O)c1c(N)nn(C(=O)CC)c1-c1ccccc1 | 2% | -100* | -1% | 6% | -4%[46.1 µM] | 10%
CCN(CC)c1ccc(N=Cc2ccccc2[N+](=O)[O-])cc1 | 14µM* | -99* | 5µM* | ? | -39% | ?
C=CCCC(=O)Nc1nc(C)c(-c2csc(Nc3ccc(Cl)cc3Cl)n2)s1 | 7.9µM* | 4 | -10% | 14µM*[quencher] | ? | -6%
CCc1ccc(-c2csc3[n+]2CCN3C(C)=O)cc1 | 25µM* | -5 | -3% | -20% | -8%[46.1 µM] | ?
COCCCNC(=O)Cn1nc(N2CCN(c3ccccc3)CC2)ccc1=O | -2% | nt | nt | 2% | nt | 10%
SMILES | Tau ThT inhib | PNC assembly inh | KDM4E inh | Tau fluor counter | NPSR antagonist | Tau fibril FP
Cc1nc2ncnn2c(C)c1CCC(=O)Nc1ccc(S(=O)(=O)N2CCCCCC2)cc1 | -15% | -94* | -4% | -9% | -15%[46.1 µM] | -8%
COc1ccc(N=Cc2c(O)ccc3ccccc23)cc1 | 8.9µM* | nt | -15% | ? | 19% | -7%
COc1ccc(CCC(C)NC2C3CC4CC(C3)CC2C4)cc1 (stereo unspecified) | -12% | -108* | -1% | -8% | -7%[46.1 µM] | 3%
CCCN(c1ccccc1CC)S(=O)(=O)c1ccc2c(c1)CC(C)N2C(=O)C1CC1 (stereo unspecified) | -14% | nt | nt | -12% | nt | 4%
CCOc1ccc(NC(=O)Cn2nc(CC)n3c(cc4sccc43)c2=O)cc1 | -1% | nt | nt | -3% | nt | -3%
COc1ccc(/C=N/NC(=O)c2ccc(O)cc2)cc1CN1CCCc2ccccc21 | ? | 2 | -15% | 14µM*[quencher] | ? | ?
CCn1c(O)c(N=Nc2ccc(Cl)c(C(=O)O)c2)c2ccccc21 | 4.5µM* | nt | -15% | -9% | -25% | 7%
Cc1cc(=O)oc2cc(OCC(=O)N3CC(C)OC(C)C3)ccc12 (stereo unspecified) | -1% | -5 | ? | -5% | -5%[46.1 µM] | 4%
O=C(CNC(=O)c1ccncc1)N/N=C/c1ccc(O)cc1O | 2% | nt | 20µM* | -4% | -15% | -3%
NC(=O)CN1CCOCCOCCN(CC(N)=O)CCOCCOCC1 | 4% | -106* | 12% | 6% | 5% | 4%
Cc1cc([N+](=O)[O-])nn1CCCC(=O)Nc1cc(Oc2ccc(F)cc2)cc([N+](=O)[O-])c1 | -5% | 28 | 4% | -3% | -29% | 3%
COc1ccc(S(=O)(=O)NCc2ccc3c(c2)CCN3C(C)=O)cc1OC | 2% | nt | nt | 7% | nt | 4%
Cc1noc(C)c1C(=O)OCC(=O)c1c[nH]c2ccccc12 | -12% | -14 | -2% | -17% | -12%[46.1 µM] | 7%
Cc1cc(S(=O)(=O)Nc2ccc3oc4c(c3c2)CCCC4)ccc1Cl | -4% | nt | nt | ? | nt | ?
O=C(CSc1nc(O)cc(=O)[nH]1)N1CCCc2ccccc21 | ? | -30 | 0% | -13% | -10%[46.1 µM] | -9%
O=C(N/N=C/c1cc([N+](=O)[O-])ccc1O)c1ccc2c(c1)OCCO2 | ? | 29 | 25µM* | -14% | -11% | 12%
CCCn1c(SCC(=O)N2c3ccccc3CC2C)nnc1-c1ccco1 (stereo unspecified) | -1% | -100* | -1% | 2% | -7%[46.1 µM] | 8%
O=C(C#Cc1cccc([N+](=O)[O-])c1)c1ccccc1 | ? | ? | -5% | ? | 3.2µM* | -11%
COc1cc([N+](=O)[O-])cc(/C=N/NC(=O)c2cncc(Br)c2)c1O | 13µM* | nt | 14µM* | -16% | 5%[7.67 µM] | 4%
CCOc1cccc(=O)c2c(C)n(Cc3ccccc3)c(C)c12 | ? | nt | -12% | -10% | -47% | 10%
O=C(Nc1ccc(F)cc1)C1=CC(=O)N2CCN=C2S1 | 18µM* | nt | -22% | -14% | -6% | ?

Screening data as filed in PubChem.
